Screens deposited in PubChem by National Center for Advancing Translational Sciences (NCATS).
An excerpt weighted towards active compounds, which were near 7.2% of everything screened.
Tau fil binding – binds recombinant human tau filaments; P10636; recombinant tau filaments, thioflavin S fluorescence, 15 h; filaments grown with octadecylsulfate alongside compound; hit rate 2% among 71,000; Potency, µM (top dose mostly 57.1 µM), without a hit: top-dose activity change, negative = inhibition;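 note: % is set by controls: 0 for no effect and ±100 for the full control effect; actives lower thioflavin S fluorescence by blocking filaments or displacing dye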
Target sequence (P10636 whole entry, looked up): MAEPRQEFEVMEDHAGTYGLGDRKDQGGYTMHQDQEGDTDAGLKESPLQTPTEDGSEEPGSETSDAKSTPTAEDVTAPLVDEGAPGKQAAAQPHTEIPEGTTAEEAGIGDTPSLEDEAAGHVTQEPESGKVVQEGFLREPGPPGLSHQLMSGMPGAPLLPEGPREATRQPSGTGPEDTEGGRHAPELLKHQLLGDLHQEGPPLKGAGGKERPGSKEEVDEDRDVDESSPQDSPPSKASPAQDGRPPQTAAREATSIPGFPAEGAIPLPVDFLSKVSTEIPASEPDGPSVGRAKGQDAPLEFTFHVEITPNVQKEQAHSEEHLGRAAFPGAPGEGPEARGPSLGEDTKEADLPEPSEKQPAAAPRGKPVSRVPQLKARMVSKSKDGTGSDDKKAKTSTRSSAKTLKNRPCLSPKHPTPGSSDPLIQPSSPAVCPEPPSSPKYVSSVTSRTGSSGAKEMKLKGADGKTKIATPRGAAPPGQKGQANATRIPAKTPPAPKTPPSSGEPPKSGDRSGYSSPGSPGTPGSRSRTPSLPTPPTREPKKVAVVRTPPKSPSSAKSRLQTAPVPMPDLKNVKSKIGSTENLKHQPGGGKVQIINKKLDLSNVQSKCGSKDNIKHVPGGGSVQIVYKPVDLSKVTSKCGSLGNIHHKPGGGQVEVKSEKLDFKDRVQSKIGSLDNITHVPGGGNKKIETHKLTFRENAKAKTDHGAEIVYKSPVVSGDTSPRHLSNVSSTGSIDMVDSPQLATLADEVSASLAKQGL
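Tau 2 uM in ThS buffer dispensed; compound added; 60 uM ODS added (finals 1 uM tau, 30 uM ODS); 15 h 37 C; fluor ex450/em510.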
TSHR ag – activates the human thyroid stimulating hormone receptor | Potency, µM (top dose mostly 57.1 µM), inactives show top-dose activation, actives largely listed as activators | HEK293-CNG-TSHR cells (CNG channel as cAMP sensor), membrane potential dye, cAMP | hit rate 0.48% among 73,000 | P16473; active = well fitted activation curve with a large enough effect in the main read-out, with a control signal flat, not every such curve was filed as active; inconclusive = small, poorly fitted or top-dose-only effect, or a change in a side signal; inactive = no such curve, though single readings can be large or run the other way; % of control where 0% means no effect;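 note: the control signal comes from parental cells without the receptor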
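HEK 293 cells stably expressing TSHR and a modified CNG channel, with CNG-only parental cells as counterscreen, were preloaded 60 min at room temperature with membrane potential dye containing 100 uM RO 20-1724. Compound exposure was 30 min, and depolarization was read as fluorescence at 590 nm.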
HEK293 cAMP ctrl – counter-screen for TSHR agonists: cAMP increase in parental HEK293; parental HEK293 CNG cAMP sensor, membrane potential fluorescence; Potency, µM (titrated, usually from 57.1 µM), without a hit: top-dose activation, hits mostly activators; hit rate 2.5% among 73,000; AID 938; note: % of control where 0% means no effect; nearly all actives have a fitted effect of over 55% in size
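Parental HEK 293 cells stably expressing a modified CNG channel (no TSHR) report cAMP rise as membrane depolarization. Membrane potential dye with 100 uM RO 20-1724 was loaded for 60 min at room temperature, then compound added for 30 min; fluorescence read at 590 nm.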
FLuc inh – blocks Photinus pyralis firefly luciferase activity | hit rate 2.2% among 72,000 | P08659 | Potency, µM (titrated, usually from 57.1 µM), without a hit: top-dose activity change, negative = inhibition, most hits filed as inhibitors | purified firefly luciferase, luminescence, 8 min; note: % is set by controls: 0 for no effect and ±100 for the full control effect; nearly all actives have a fitted effect of over 40% in size
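Substrate buffer containing 10 uM ATP (pH 7.2 imidazole, Mg2+, KCl, detergent, BSA) is dispensed, compound pinned in, then luciferase/luciferin detector mix added. After 8 min at ambient temperature, light output is measured.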
ERK AVP block – vasopressin-driven ERK pathway inhibition | HEK293-V1b, vasopressin-stimulated pERK AlphaScreen | Potency, µM (series often up to 57.5 µM), for inactives: top-dose activity, negative = inhibition, usual class: inhibitors | hit rate 0.99% among 72,000; note: % is set by controls: 0 for no effect and ±100 for the full control effect; nearly all actives have a fitted effect of over 55% in size
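HEK293 cells stably expressing V1b receptor, preincubated 30 min at 37 °C with compound, then stimulated 5 min with 25 nM vasopressin. Phospho-ERK by AlphaScreen SureFire after 5 h RT; normalized to DMSO and vasopressin; AC50 by Hill fit.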
PK Bst – alters activity of Bacillus stearothermophilus pyruvate kinase; Potency, µM; AID 361; purified pyruvate kinase, luminescence ATP production; ribose 5-phosphate activator present at AC10; hit rate 1.2% among 51,000; in the data active = potency below about 11 µM; inconclusive = mostly about 12 µM to 25 µM;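 the screen sought inhibitors and activators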;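 note: scaled between full activation by ribose 5 phosphate and full inhibition by luteolin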
An asterisk follows results filed as active; i = inactive; ? = inconclusive; / = not tested or not shown; [ ] = another dose, or the depositor's remark. Unless noted, calls come from the whole dose curve; as a rule, active = well fitted curve in the direction sought with a large enough effect; inconclusive = small, poorly fitted or top-dose-only effect, or another doubt; inactive = no such curve, though single readings can be large; an effect the other way counts as inactive or inconclusive. Potency is the fitted concentration of half-maximal effect.

SMILES	Tau fil binding	TSHR ag	HEK293 cAMP ctrl	FLuc inh	ERK AVP block	PK Bst
COc1cc(O)c2c(=O)cc(-c3ccccc3)oc2c1	32µM*	/	25%	-4%[11.4 µM]	-26%	/
COc1cccc(-c2cc(C(=O)Nc3cc(C)on3)no2)c1	i	14%	24%	-4%	0%	>57
O=C(Nc1ccc2nn(-c3ccccc3)nc2c1)c1cccs1	124%	24%	13%	-8%	?	>57
O=C1N/C(=C\c2ccccc2)c2ccccc21	-2%	17%	18%	-5%	?	5.6*
Nc1nc(CC(=O)O)cs1	-2%	-1%	24%	/	-6%	/
CCOC(=O)c1ccc(Nc2cc(C)nc(N3CCOCC3)n2)cc1	78%	-10%	0%	0%	-28%	1.5*
COCCN(CCOC)S(=O)(=O)c1ccc(C(=O)Nc2nc(C)c(C(C)=O)s2)cc1	-9%	-1%	5%	-2%	1%	>57
CC(=O)Nc1ccc(Oc2ccc3nc(C)[nH]c3c2)cc1	/	/	/	-2%[25.5 µM]	/	>26
COc1ccc(-c2nnc(COc3ccc4ccccc4c3)o2)cc1OC	70%[11.4 µM]	?	4µM*	-1%	?	/
O=C(Nc1ccc2c(c1)OCCO2)c1ccc(Br)o1	/	/	/	5µM*	/	?
O=C(/C=C/c1ccc(O)cc1)c1cccs1	/	/	/	/	16µM*	/
O=C(NCc1ccco1)C1CCN(C(=O)c2cc3sccc3n2Cc2ccc(Cl)cc2)CC1	60%	?	13µM*	2%	?	>57
Cc1c(C(=O)OC2CCC(C)CC2)[nH]c2c1C(=O)CCC2 (stereo not given)	43%	13%	11%	16µM*	-18%	/
O=C(O)COCCN1CCN([C@@H](c2ccccc2)c2ccc(Cl)cc2)CC1	1%[25.6 µM]	-1%[25.6 µM]	4%[25.6 µM]	7%[25.5 µM]	-9%[25.7 µM]	/
CC(=O)c1sc(NC(=O)c2ccccc2F)nc1C	-23%	-3%	11%	16µM*	/	/
c1ccc(CSc2nnc3c(n2)OC(c2ccco2)Nc2ccccc2-3)cc1 (stereo not given)	4µM*	/	-6%[11.4 µM]	-12%	?	/
CC1CCCCN1C(=O)Cn1cc(C(=O)c2ccco2)c2ccccc21 (stereo not given)	-4%	?	?	1%	-14%	>57
COc1ncc2nc(-c3ccc(F)cc3)c(=O)n(CCc3ccccc3)c2n1	-12%	5%	4%	1%[11.4 µM]	4%	/
O=C(CSc1nnnn1Cc1ccccc1)Nc1ccc2c(c1)OCCO2	8%	3.2µM*	4%	-4%	-20%	>57
NC(C(=O)O)C(O)C(=O)O (stereo not given)	/	/	/	/	18%	/
COc1ccc(-c2cc(N)n(S(=O)(=O)c3c(F)c(F)c(F)c(F)c3F)n2)cc1OC	-9%	0.79µM*	12%	-3%	5µM*	i
Cc1cnc(CNc2ncnc3ccc(-c4ccccc4C)cc23)cn1	20%	?	?	-1%[2.29 µM]	-29%	/
CCOC(=O)c1cc(C#N)c(SCc2ccc(C#N)cc2)nc1C	8%	?	32µM*	-7%	30%	>57
O=C(CN(CCc1ccccc1)C(=O)CN1C(=O)COc2ccccc21)NCc1ccco1	-9%	10%	26%	0%	-7%	>57
O=C(CSc1nnc(COc2ccccc2)n1Cc1ccco1)Nc1ccc2c(c1)OCCO2	181%	20µM*	15%	-5%	-23%	>57
SMILES	Tau fil binding	TSHR ag	HEK293 cAMP ctrl	FLuc inh	ERK AVP block	PK Bst
CCOc1ccc2[nH]c(=O)c(C(c3nnnn3Cc3ccco3)N3CCCC(C)C3)cc2c1 (stereo not given)	2%	?	7.9µM*	-1%	12%	>57
O=C(O)c1c(Sc2ccccc2)c2cc(Cl)ccc2n1Cc1ccc(Cl)cc1	/	?	?	/	-10%	/
CCC1=C(C[C@H]2NCCc3ccccc32)C[C@@H]2c3cc(OC)c(OC)cc3CCN2C1	0%[11.4 µM]	?	?	1%[11.4 µM]	1%[11.5 µM]	/
CCC(c1nnc(SCC(=O)Nc2nnc(-c3ccccc3)o2)o1)N(C)C (stereo not given)	8%	-4%	5%	-4%	11%	>57
O=C(c1ccco1)c1cn(CC(=O)N2CCCc3ccccc32)c2ccccc12	2%	?	25µM*	-2%	-20%	>57
N[C@@H](CSc1nc2ccccn2c1[N+](=O)[O-])C(=O)O	0%[11.4 µM]	5%[11.4 µM]	5%[11.4 µM]	3%[11.4 µM]	32%[11.5 µM]	/
Cc1cccc(NC(=O)C2CCN(S(=O)(=O)c3cccc4nsnc34)CC2)n1	-84%	7%	2%	2%	14%	?
CN1CCc2c(sc3c2c(=O)n(-c2ccccc2)c2nnc(SCc4ccc(Cl)cc4)n32)C1	3.2µM*	3%	7%	1%	-28%	>57
C=CCn1c(SCC(=O)Nc2ccc(N(C)C)cc2)nnc1-c1cccc(C)c1	25µM*	1%	-5%	-12%	?	>57
CC(=O)OC[C@@H]1O[C@@H](O/N=C2/C[C@@H](O)[C@@H](O)[C@@H]3[C@@H]4C(=O)N(Cc5ccc6c(c5)OCO6)C(=O)[C@H]4CC[C@@H]23)[C@H](OC(C)=O)[C@H](OC(C)=O)[C@@H]1OC(C)=O	/	0%[11.4 µM]	6%[11.4 µM]	-1%[11.4 µM]	42%[11.5 µM]	/
COc1ccccc1NC(=O)c1oc2ccc(C)cc2c1C	33%	?	?	16µM*	20%	/
COc1cc(C2Nc3ccc4ncccc4c3C3=C2C(=O)CCC3)cc(OC)c1O (stereo not given)	21%	10%	-6%	1%	-6%	>57
Cn1cccc1C(=O)N1CCC2(CCCN(c3ccccn3)C2)CC1	12%	?	?	0%[11.4 µM]	?	/
O=C(O)CCSc1nc2ccccc2n1CCOc1ccccc1	7%	8%	25%	-3%	?	/
Cc1cccc2[nH]c(-c3ccc(NC(=O)c4ccco4)cc3)nc12	386%	-25%	3%	16µM*	11%	?
CC(=O)c1c(C(C)=O)c(C)n(NC(=O)c2cccnc2)c1C	2%	?	4µM*	4%	?	>57
COc1ccc(O[C@H]2C=C[C@@H](c3ccccc3)O[C@H]2CO/N=C2/[C@H]3O[C@@H]3[C@@H](O)[C@H]3[C@H]2CCn2c(=O)n(-c4ccccc4)c(=O)n23)cc1	/	?	?	0%[11.4 µM]	30%[11.5 µM]	/
C[C@H](NC[C@H](O)CP(=O)(O)Cc1ccccc1)c1ccc(Cl)c(Cl)c1	-16%	1%	8%	-10%	-6%	/
CCNC(=O)[C@H]1O[C@H](n2cnc3c(N)nc(NCCc4ccc(CCC(=O)O)cc4)nc32)[C@@H](O)[C@@H]1O	?	17%	10%	0%	-24%	/
CC(C)(C)NC[C@@H](O)COc1ccccc1C1CCCC1	13µM*	19%[25.6 µM]	11%[25.6 µM]	-5%[25.5 µM]	10%[25.7 µM]	/
N=C1C(c2ccccc2)=C(O)C2CCc3ccccc3N12 (stereo not given)	-5%	-34%	-9%	0%	11%	/
CC(C)c1ccccc1S(=O)(=O)c1cc(N)c2ncccc2c1[N+](=O)[O-]	/	?	?	/	-14%	/
COC(=O)c1ccc(C(NC(=O)OCc2ccccc2)/C(=C/[C@@H](C)C(=O)NCc2ccc(-c3ccccc3)cc2)c2cccnc2)cc1 (stereo not given in full)	15%	4%	13%	/	-11%	/
